Source: PubChem
Rows were chosen to be rich in hits. Some 6.9% of all compounds tested hit in one or more screens of this group.
Mdm2-MdmX inh = disrupts the human Mdm2-MdmX interaction; 330,000 compounds, 3% hits; SaOS-2 split-luciferase Mdm2/MdmX complementation, luminescence; O15151+Q00987; inhibition, % at 8 µM;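 active = inhibition of at least 50% at 8 µM in the primary screen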
Target sequence (O15151 whole entry, looked up): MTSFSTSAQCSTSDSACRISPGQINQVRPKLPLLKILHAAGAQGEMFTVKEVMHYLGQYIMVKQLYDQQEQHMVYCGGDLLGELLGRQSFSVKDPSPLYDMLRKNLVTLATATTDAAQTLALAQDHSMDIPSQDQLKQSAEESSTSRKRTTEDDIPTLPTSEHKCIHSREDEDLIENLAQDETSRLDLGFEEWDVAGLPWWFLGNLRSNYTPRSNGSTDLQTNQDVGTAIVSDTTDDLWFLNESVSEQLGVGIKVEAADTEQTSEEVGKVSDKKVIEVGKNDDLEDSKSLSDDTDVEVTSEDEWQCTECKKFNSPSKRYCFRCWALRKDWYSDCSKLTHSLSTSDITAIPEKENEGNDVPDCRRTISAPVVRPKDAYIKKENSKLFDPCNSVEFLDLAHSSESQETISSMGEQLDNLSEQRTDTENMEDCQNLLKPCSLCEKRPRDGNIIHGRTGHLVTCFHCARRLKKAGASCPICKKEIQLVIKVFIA
Target sequence (Q00987 whole entry, looked up): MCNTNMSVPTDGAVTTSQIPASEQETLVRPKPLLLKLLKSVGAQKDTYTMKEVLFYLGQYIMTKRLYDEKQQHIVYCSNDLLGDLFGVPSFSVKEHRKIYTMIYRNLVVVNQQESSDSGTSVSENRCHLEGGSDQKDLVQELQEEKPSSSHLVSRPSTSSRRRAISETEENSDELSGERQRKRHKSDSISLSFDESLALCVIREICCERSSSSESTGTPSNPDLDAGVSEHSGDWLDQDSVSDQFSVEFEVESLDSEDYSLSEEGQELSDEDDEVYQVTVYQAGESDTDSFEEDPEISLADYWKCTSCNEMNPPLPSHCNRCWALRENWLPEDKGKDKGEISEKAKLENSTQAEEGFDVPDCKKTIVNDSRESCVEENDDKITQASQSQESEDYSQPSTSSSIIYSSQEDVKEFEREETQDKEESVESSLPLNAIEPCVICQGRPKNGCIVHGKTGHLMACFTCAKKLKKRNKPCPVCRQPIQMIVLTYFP
SKKanGAS inh = blocks kanamycin growth of S. pyogenes SKKanGAS strain; BacTiter-Glo, 6 h; inhibition, % at 7.5 µM; 300,000 compounds, 1.3% hits;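 active = mean replicate score, as percent of positive control median, at least 50; inconclusive = mean below 50 but one replicate at or above 50; inactive = mean and every replicate below 50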;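 note: strain carries kanamycin resistance gene driven by streptokinase promoter and grows in 40 µg/ml kanamycin; loss of luminescence reflects streptokinase promoter inhibition or plain growth inhibition; 0% = median of DMSO wells and 100% = positive control at its reference dose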
Beta cell apopt = beta cell apoptosis inhibition; 300,000 compounds, 0.8% hits; protection from apoptosis, % (concentration not given with the values); INS-1E cytokine-induced death, ATP luminescence, 48 h; percent of positive-control rescue, neutral wells zero;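 active = Every replicate reaches about 75%, or at least half do and their mean reaches it too, limit read from the data; inconclusive = At least half of replicates reach the limit but their mean does not; inactive = Under half of replicates reach the limit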;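 note: 0% = cytokine-treated negative control wells and 100% = positive control rescue; higher means more ATP so stronger rescue from cytokine killing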
NR3A LBD binder = modulates the human NR3A ligand-binding domain. NR3A LBD differential scanning fluorimetry, Tm shift; 0% = protein alone, 100% = glycine-bound protein. Tm shift relative to glycine control, % at 25 µM. 340,000 compounds, 2.5% hits. AID 1259313;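 active = melting temperature shift of at least 10% of the positive control shift, at one fixed dose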
CSC inhib = blocks cancer stem cells; cancer stem cell-like cells viability, luminescence; inhibition, % at 7.5 µM; 300,000 compounds, 1.1% hits; AID 2717; in the data active = inhibition above about 75%; inconclusive = no clear call, values can overlap the other calls; tested in HMLE shEcad cells
MPTP inh = inhibitors of mitochondrial permeability transition pore. isolated mouse mitochondria, Ca2+ swelling absorbance, 30 min. inhibition, % at 10 µM. 360,000 compounds, 1.4% hits. AID 602449;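 active = inhibition of 50% or more, scaled per plate between neutral and stimulator controls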;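 note: 0% = DMSO wells given calcium and 100% = 1 mM EGTA wells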
Active calls of the source: *.

`S=C(NCc1cccnc1)Nc1cccc(Cl)c1` gave Mdm2-MdmX inh 0, SKKanGAS inh 6, Beta cell apopt -3, NR3A LBD binder 2 and MPTP inh -1.
Clc1nssc1=Nc1nncs1 was read as Mdm2-MdmX inh -20, Beta cell apopt -4, NR3A LBD binder 25*, CSC inhib -4 and MPTP inh 2.
Screening COc1ccc(/C=N/Nc2nc(-c3cccnc3)nc3ccccc23)cc1OC returned Mdm2-MdmX inh 29, SKKanGAS inh 2, Beta cell apopt 2, NR3A LBD binder -18, CSC inhib -2 and MPTP inh 2.
`O=C(/C=C/c1ccccc1)c1ccc(NC2=NCCCS2)cc1` gave Beta cell apopt 1, NR3A LBD binder -2, CSC inhib 66 and MPTP inh 4.
`COc1ccc2sc(-c3ccccc3OC)c(-c3ccc(O)cc3)c2c1` gave Mdm2-MdmX inh 22, Beta cell apopt -1, NR3A LBD binder 3, CSC inhib 109* and MPTP inh 1.
Screening O=C(COc1ccc(/C=N/NC(=O)c2ccncc2)cc1)Nc1ccc([N+](=O)[O-])cc1 returned Mdm2-MdmX inh 34, SKKanGAS inh -1, Beta cell apopt -1, NR3A LBD binder -6, CSC inhib -19 and MPTP inh 2.
`O=C(/C=C/c1ccc(Cl)cc1)Nc1ccc(N2CCOCC2)cc1` gave Mdm2-MdmX inh 15, SKKanGAS inh -4, Beta cell apopt -9, NR3A LBD binder -13, CSC inhib 9 and MPTP inh 2.
`CC1(C)Oc2ccc3ccc(=O)oc3c2/C(=C/Nc2ccccn2)C1=O` gave Mdm2-MdmX inh 24, SKKanGAS inh -8, Beta cell apopt 10, NR3A LBD binder 15*, CSC inhib 13 and MPTP inh 4.
CC(C)c1c(C(=O)N/N=C/c2ccc3c(c2)OCO3)nnn1-c1nonc1N was read as Mdm2-MdmX inh 24, SKKanGAS inh -8, Beta cell apopt 5, NR3A LBD binder 28*, CSC inhib -10 and MPTP inh 2.
`N#CC(C#N)=C1C=CC=CN1/C(=C\c1ccco1)C(=O)c1ccc(Cl)cc1` gave Beta cell apopt 52, NR3A LBD binder -3, CSC inhib -63 and MPTP inh -2.
`CCCCCOc1ccc(C(=O)C(c2ccccc2)N2CCOCC2)cc1` (configuration not stated) gave Mdm2-MdmX inh 2, SKKanGAS inh 5, Beta cell apopt 1, NR3A LBD binder 3, CSC inhib -8 and MPTP inh 1.
`CC(=O)c1cccc(NC(=O)c2csc3c2CCCCC3)c1` gave Mdm2-MdmX inh -17, SKKanGAS inh 14, Beta cell apopt -5, NR3A LBD binder -7, CSC inhib 3 and MPTP inh 6.
For COc1ccc(NC(=O)Nc2nnc(CC(=O)NCc3ccccc3)s2)cc1 the results were Mdm2-MdmX inh 27, SKKanGAS inh -3, Beta cell apopt -2, NR3A LBD binder -4, CSC inhib 7 and MPTP inh 1.
Screening CCCc1nc2c(=O)n(C)c(=O)[nH]c2n1CCC returned Mdm2-MdmX inh 12, SKKanGAS inh -4, Beta cell apopt -7, NR3A LBD binder 14*, CSC inhib -14 and MPTP inh 3.
For O=C(Nc1cccnc1)c1cc2c(s1)-c1ccccc1OC2 the results were Mdm2-MdmX inh 36, SKKanGAS inh -11, Beta cell apopt 0, NR3A LBD binder 35*, CSC inhib 23 and MPTP inh 2.
For Cc1ccc(CNC(=O)CCc2nnc3ccc(N4CCC5(CC4)OCCO5)nn23)cc1 the results were Mdm2-MdmX inh 13, SKKanGAS inh 3, Beta cell apopt -2, NR3A LBD binder 0, CSC inhib 11 and MPTP inh -2.
`CCCCOc1ccc(-c2cnc3ccccc3n2)cc1` gave Mdm2-MdmX inh -112, SKKanGAS inh -8, NR3A LBD binder 22* and MPTP inh 6.
N#Cc1c(N)[nH]c2ccc(Sc3ccccc3)cc12 was read as NR3A LBD binder 109* and MPTP inh 46.
Screening CC(=O)NC(NC(=S)Nc1ccc(S(N)(=O)=O)cc1)C(Cl)(Cl)Cl (configuration not stated) returned Mdm2-MdmX inh -4, SKKanGAS inh 0, Beta cell apopt -6, NR3A LBD binder -1, CSC inhib -8 and MPTP inh 2.
Screening O=C(Nc1cccc(NC(=O)c2ccc(-c3cccc(Br)c3)o2)c1)c1ccco1 returned Mdm2-MdmX inh 43, SKKanGAS inh 41, Beta cell apopt 4, NR3A LBD binder 13*, CSC inhib 38 and MPTP inh 3.
For O=[N+]([O-])c1ccc(N2CCN(S(=O)(=O)c3cnc[nH]3)CC2)cc1 the results were Mdm2-MdmX inh 3, SKKanGAS inh 7, Beta cell apopt 1, NR3A LBD binder 10*, CSC inhib -10 and MPTP inh -1.
For CC1=CCC(C(=O)O)C(C(=O)Nc2ccc(-c3nc4ccc(C)cc4s3)cc2)C1 (configuration not stated) the results were Mdm2-MdmX inh -63, SKKanGAS inh -5, Beta cell apopt -2, NR3A LBD binder -12, CSC inhib 49 and MPTP inh 2.
O=C(c1ccc(NS(=O)(=O)c2cccs2)cc1)N1CCOCC1 was read as Mdm2-MdmX inh -4, SKKanGAS inh -3, Beta cell apopt -3, NR3A LBD binder 11*, CSC inhib 6 and MPTP inh 0.
For NS(=O)(=O)c1ccc(CCNCC(=O)NCc2ccccc2Cl)cc1 the results were Mdm2-MdmX inh 5, SKKanGAS inh 1, Beta cell apopt 0, NR3A LBD binder 0, CSC inhib -17 and MPTP inh 0.
For COc1ccc(NC(=O)c2ccc(F)cc2)cc1S(=O)(=O)Nc1cc(C)ccc1Br the results were Mdm2-MdmX inh 42, SKKanGAS inh 43, Beta cell apopt 4, NR3A LBD binder 21*, CSC inhib 51 and MPTP inh -14.
CC(C)(C)c1cc(C(=O)NNc2ccc(OC(F)(F)F)cc2)n(Cc2ccccc2)n1 was read as Mdm2-MdmX inh 15, SKKanGAS inh 11, Beta cell apopt 6, NR3A LBD binder 2, CSC inhib 78* and MPTP inh 13.
O=C(CCC(=O)N(CC(=O)NC1CCCC1)Cc1ccccc1Cl)Nc1nccs1 was read as Mdm2-MdmX inh -21, SKKanGAS inh -5, Beta cell apopt 2, NR3A LBD binder 0, CSC inhib -14 and MPTP inh 0.
For O=C1NCCN/C1=C\C(=O)c1ccc(Cl)cc1 the results were Mdm2-MdmX inh -20, SKKanGAS inh -3, Beta cell apopt 0, NR3A LBD binder 0, CSC inhib -8 and MPTP inh -2.
`Cc1ccnc(NCc2cc(Cl)cc(Cl)c2O)c1` gave MPTP inh 2.
O=C(CN(c1ccc(Cl)c(C(F)(F)F)c1)S(=O)(=O)c1ccccc1)N/N=C/c1cccc2c1OCCO2 was read as Mdm2-MdmX inh 41, SKKanGAS inh 54*, Beta cell apopt -5, NR3A LBD binder 5, CSC inhib 10 and MPTP inh 3.
